{"source": "the supplement of paper PMC11732987", "about": "“Enantioselective OTUD7B fragment discovery through chemoproteomics screening and high-throughput optimisation” (Communications Chemistry, 2025)", "assay_in_all_cases": "log2 ratio of Biotin-Ahx-Ub-VS probe labelling (fragment/DMSO); higher = less target engagement (more negative = stronger competition), active = hit call of the paper (q ≤ 0.05, log2 ratio ≤ -1)", "conditions_in_all_cases": "compound concentration: 200 uM; treatment time: 3 h", "key": {"USP19": {"biological_target": "T1, USP19 (UniProt O94966)", "T1 sequence (whole entry)": "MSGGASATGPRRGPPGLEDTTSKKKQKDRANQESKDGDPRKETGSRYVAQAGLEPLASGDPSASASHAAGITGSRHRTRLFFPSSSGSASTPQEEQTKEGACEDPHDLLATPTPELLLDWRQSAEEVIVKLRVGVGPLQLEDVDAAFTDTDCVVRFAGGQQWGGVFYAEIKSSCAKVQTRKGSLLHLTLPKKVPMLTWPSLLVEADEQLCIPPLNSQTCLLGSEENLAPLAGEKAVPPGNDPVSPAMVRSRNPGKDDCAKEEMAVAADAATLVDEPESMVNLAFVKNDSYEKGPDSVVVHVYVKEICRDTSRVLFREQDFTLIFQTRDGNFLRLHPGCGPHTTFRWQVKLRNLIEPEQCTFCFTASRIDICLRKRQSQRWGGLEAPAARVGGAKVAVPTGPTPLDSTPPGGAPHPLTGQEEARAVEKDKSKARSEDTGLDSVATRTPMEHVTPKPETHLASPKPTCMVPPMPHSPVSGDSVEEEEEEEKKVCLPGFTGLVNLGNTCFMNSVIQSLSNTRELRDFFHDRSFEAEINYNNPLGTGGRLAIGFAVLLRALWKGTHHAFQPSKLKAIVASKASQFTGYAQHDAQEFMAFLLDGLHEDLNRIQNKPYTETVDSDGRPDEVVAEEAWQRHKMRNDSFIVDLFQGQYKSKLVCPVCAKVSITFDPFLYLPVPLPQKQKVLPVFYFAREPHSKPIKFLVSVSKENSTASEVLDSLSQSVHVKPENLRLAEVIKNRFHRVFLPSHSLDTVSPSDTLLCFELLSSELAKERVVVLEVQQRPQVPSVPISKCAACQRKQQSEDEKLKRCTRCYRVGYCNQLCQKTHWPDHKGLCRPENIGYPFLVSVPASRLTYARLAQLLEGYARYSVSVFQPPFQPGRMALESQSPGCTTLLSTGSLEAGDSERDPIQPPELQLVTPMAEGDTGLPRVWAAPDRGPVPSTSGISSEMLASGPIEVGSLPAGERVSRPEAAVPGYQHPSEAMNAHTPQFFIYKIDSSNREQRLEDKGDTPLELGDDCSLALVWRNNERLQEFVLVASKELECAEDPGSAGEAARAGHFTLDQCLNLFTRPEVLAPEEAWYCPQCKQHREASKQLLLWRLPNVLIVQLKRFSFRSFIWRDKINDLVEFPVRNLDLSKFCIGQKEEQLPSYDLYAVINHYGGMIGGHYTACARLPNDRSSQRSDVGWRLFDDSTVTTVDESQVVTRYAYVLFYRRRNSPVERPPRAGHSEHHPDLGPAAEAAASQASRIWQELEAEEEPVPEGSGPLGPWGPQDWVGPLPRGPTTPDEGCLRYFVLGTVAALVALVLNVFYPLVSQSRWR", "outline": "(§1)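 Each value is an average log2 ratio of fragment to vehicle, tested by unpaired t-test. The underlying Spectronaut label-free quantities were global-median-normalised, and only proteins with ≥2 unique peptides were included. Triplicate HEK293T lysate samples (495 µg) were exposed to fragment at 200 µM or vehicle for 3 h, then to Biotin-Ahx-Ub-VS at 0.5 µM final for 1 h, before NeutrAvidin enrichment of labelled DUBs, LysC and trypsin digestion, and diaPASEF LC-MS/MS.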"}, "USP22": {"biological_target": "T2, USP22 (UniProt Q9UPT9)", "T2 sequence (whole entry)": "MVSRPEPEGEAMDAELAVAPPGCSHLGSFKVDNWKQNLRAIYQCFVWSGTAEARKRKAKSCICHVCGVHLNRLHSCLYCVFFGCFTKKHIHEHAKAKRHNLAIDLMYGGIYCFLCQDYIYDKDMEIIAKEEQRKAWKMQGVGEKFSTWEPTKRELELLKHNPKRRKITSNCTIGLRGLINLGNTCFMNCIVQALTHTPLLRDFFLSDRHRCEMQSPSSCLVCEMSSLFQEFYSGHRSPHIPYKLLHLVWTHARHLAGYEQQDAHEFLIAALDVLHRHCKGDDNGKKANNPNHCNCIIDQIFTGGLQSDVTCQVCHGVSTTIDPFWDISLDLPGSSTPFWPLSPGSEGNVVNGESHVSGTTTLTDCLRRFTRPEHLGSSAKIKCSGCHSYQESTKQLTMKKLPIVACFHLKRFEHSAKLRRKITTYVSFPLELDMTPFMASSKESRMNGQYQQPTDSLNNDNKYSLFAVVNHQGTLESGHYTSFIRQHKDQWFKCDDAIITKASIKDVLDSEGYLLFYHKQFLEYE", "outline": "as §1"}, "USP24": {"biological_target": "USP24 (UniProt Q9UPU5)", "sequence (Q9UPU5 whole entry)": "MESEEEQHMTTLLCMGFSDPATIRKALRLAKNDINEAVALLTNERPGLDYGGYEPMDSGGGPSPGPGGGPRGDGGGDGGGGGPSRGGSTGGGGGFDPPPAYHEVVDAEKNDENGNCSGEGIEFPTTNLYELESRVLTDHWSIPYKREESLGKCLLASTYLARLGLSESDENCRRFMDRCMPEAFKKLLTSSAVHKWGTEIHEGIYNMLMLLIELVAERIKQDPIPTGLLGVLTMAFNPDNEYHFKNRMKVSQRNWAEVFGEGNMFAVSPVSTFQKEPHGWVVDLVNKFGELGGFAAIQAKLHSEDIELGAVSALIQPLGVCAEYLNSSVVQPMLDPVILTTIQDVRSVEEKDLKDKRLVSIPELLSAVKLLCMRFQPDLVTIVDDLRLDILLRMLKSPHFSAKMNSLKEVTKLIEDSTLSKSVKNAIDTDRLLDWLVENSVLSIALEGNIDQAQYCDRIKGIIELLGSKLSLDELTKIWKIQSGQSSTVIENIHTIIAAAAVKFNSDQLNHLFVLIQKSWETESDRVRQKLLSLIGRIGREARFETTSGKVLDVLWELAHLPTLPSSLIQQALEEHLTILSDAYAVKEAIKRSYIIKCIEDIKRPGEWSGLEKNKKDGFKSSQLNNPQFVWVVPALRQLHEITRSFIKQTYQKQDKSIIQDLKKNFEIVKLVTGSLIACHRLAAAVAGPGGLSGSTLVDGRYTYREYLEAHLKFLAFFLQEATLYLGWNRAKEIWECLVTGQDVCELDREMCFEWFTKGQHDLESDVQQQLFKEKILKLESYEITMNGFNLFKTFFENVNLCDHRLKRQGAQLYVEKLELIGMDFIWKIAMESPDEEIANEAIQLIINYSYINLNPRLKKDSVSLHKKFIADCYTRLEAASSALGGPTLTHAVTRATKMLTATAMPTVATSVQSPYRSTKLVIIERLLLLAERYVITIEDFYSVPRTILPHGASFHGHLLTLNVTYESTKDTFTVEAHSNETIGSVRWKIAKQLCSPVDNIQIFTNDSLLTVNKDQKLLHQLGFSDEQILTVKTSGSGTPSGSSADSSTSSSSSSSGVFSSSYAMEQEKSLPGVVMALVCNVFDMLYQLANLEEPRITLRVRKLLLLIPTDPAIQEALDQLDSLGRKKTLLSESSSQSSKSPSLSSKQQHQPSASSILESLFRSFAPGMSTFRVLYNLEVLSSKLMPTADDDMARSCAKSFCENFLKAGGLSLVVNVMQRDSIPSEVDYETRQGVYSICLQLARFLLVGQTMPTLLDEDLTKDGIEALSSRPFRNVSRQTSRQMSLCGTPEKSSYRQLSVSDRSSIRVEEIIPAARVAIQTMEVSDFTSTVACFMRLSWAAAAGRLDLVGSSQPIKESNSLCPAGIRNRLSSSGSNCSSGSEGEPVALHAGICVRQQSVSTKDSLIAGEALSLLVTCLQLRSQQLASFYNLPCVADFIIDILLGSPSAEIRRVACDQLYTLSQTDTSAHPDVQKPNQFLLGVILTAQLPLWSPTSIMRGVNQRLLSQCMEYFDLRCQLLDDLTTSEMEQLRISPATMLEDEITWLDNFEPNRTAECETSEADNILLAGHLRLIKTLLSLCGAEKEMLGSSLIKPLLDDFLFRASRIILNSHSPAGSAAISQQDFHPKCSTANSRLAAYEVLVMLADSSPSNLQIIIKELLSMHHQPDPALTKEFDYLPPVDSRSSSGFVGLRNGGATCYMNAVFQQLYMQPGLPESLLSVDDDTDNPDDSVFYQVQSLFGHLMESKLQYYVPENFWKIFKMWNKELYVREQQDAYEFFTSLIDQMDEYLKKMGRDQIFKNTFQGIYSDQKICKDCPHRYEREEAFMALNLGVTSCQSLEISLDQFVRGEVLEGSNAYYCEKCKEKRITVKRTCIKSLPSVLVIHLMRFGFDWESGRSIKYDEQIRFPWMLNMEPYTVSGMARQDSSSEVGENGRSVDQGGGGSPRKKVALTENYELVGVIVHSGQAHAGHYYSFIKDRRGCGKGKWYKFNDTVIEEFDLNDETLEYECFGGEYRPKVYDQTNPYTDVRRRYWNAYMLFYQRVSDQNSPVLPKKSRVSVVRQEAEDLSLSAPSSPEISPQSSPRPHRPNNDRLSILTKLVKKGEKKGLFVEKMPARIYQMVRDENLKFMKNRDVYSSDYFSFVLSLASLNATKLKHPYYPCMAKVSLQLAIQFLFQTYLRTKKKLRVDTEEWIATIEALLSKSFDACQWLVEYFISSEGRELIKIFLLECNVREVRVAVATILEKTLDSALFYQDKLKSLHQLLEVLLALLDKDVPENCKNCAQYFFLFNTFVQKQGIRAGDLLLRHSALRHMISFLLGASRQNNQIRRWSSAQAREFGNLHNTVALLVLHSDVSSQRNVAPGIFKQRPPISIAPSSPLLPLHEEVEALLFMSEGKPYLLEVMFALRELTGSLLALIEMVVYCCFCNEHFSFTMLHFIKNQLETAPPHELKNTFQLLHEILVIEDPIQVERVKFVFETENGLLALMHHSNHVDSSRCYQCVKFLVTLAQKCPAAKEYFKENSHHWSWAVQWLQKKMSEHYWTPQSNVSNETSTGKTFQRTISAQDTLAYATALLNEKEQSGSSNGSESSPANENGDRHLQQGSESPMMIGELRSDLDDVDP", "outline": "as §1"}, "USP25": {"biological_target": "T3, USP25 (UniProt Q9UHP3)", "T3 sequence (whole entry)": "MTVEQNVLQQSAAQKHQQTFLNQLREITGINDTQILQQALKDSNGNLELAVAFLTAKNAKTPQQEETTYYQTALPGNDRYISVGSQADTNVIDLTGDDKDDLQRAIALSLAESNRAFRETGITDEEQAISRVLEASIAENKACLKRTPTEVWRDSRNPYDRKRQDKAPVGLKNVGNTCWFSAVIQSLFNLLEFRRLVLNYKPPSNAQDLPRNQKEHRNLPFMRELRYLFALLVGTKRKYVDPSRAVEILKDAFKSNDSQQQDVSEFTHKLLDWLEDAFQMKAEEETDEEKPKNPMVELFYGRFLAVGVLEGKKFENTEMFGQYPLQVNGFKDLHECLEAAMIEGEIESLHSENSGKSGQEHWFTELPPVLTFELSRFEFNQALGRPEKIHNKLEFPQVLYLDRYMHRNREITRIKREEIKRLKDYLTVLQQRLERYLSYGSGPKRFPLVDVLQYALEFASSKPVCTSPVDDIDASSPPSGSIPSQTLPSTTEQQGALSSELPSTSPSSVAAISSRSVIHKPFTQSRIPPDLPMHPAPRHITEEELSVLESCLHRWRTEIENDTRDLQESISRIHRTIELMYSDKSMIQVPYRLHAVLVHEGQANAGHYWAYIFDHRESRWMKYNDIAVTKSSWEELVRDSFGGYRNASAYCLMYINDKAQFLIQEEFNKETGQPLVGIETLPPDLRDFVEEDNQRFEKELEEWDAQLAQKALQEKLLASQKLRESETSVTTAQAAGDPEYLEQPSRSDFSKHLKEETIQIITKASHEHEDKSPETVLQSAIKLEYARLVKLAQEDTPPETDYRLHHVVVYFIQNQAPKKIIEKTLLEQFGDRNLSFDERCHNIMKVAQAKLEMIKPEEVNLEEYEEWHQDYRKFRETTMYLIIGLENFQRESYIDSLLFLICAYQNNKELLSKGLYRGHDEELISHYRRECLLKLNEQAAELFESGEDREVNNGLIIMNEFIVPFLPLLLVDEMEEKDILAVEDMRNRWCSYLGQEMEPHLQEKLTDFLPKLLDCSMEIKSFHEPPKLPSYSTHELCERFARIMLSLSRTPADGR", "outline": "as §1"}, "USP28": {"biological_target": "T4, USP28 (UniProt Q96RU2)", "T4 sequence (whole entry)": "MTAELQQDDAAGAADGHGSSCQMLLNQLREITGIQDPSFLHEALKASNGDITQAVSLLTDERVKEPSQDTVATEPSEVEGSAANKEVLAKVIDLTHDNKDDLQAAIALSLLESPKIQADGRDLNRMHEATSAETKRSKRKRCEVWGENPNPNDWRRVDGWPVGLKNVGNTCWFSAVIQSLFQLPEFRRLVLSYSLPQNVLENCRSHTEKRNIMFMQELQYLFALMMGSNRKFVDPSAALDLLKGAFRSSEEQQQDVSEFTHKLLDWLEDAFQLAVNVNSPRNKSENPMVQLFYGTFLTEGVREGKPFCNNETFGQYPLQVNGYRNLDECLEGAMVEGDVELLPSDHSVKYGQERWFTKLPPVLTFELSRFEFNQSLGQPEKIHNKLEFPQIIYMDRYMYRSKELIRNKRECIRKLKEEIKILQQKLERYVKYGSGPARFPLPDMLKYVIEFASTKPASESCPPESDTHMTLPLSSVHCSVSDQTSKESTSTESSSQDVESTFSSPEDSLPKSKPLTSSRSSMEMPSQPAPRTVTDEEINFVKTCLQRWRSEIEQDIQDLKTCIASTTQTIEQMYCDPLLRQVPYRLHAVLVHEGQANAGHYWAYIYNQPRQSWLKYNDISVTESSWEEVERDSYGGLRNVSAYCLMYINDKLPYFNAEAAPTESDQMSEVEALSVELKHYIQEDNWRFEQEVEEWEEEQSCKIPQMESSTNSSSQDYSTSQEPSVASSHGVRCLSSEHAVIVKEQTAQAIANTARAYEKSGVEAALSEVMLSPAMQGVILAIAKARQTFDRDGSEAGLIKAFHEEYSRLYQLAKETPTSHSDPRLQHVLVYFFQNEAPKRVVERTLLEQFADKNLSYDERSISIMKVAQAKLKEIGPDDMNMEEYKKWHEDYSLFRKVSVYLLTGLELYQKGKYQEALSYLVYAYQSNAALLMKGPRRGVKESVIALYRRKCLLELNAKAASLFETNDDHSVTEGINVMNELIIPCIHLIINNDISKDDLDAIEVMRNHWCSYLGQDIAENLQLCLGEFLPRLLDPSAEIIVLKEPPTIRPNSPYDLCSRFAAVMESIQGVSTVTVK", "outline": "as §1"}}, "note": "A number with no mark means an inactive call.", "data": [{"smiles": "Cc1ccc(N(CCC#N)C(=O)CCl)cc1C", "values": [{"measurement": "log2 ratio of Biotin-Ahx-Ub-VS probe labelling", "setting": "USP19", "result": -0.203}, {"measurement": "log2 ratio of Biotin-Ahx-Ub-VS probe labelling", "setting": "USP22", "result": 0.0466}, {"measurement": "log2 ratio of Biotin-Ahx-Ub-VS probe labelling", "setting": "USP24", "result": "-1.05 (active)"}, {"measurement": "log2 ratio of Biotin-Ahx-Ub-VS probe labelling", "setting": "USP25", "result": -0.271}, {"measurement": "log2 ratio of Biotin-Ahx-Ub-VS probe labelling", "setting": "USP28", "result": -0.679}]}]}
